Measurements: PubChem BioAssay (Tox21)
Several values for one entry are separate records, joined by “and”; a condition that tells them apart may be missing. Identical values can stand only once. Inconclusive results are not listed. Entries that show only a call come without a potency. Some structures have more than one record in an assay (separate samples or runs), and their calls can disagree. Activity calls are given as the source filed them. Unless noted, calls come from the whole dose curve; as a rule, active = well fitted curve in the direction sought with a large enough effect in the repeat runs; inconclusive = weak or mixed curves; inactive = no such curve, though single readings can be large; an effect the other way counts as inactive or inconclusive.

Assays:
[1] = molecular target: Progesterone receptor (Homo sapiens) (UniProt P06401); assay: qHTS assay to identify small molecule agonists of the progesterone receptor (PR) signaling pathway (AID 1346784; calls by dose curve; note: nearly all actives have a fitted effect of over 30% in size)
Summary of the method: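 Cells (PR-UAS-bla HEK 293T, GripTite) were plated in assay medium containing 2% charcoal-stripped FBS and incubated 6 hr. Test compounds in DMSO were added for 16 hr at 37C. FRET substrate was then loaded for 2 hr at room temperature before fluorescence reading.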

[2] = molecular target: Progesterone receptor (Homo sapiens) (UniProt P06401); assay: qHTS assay to identify small molecule antagonists of the progesterone receptor (PR) signaling pathway (AID 1346795; active = well fitted inhibition curve with a large enough effect in the signal ratio in the repeat runs, not every such curve was filed as active; the % refers to the signal ratio; note: potency is the fitted concentration of half-maximal effect)
Summary of the method: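 Antagonist mode: compounds tested against 1 nM (final) promegestone stimulation in HEK293T cells expressing PR-UAS-bla reporter, 16 hr at 37C, 5% CO2; beta-lactamase activity detected via B/G FRET substrate after 2 hr at room temperature.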

[3] = qHTS assay to identify small molecule antagonists of the progesterone receptor (PR) signaling pathway - cell viability counter screen (AID 1346798); note: series mostly up to about 92 µM; nearly all actives have a fitted effect of over 50% in size
Summary of the method: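 Counter screen for cytotoxicity: viability of PR-UAS-bla HEK293T cells was measured with CellTiter-Glo luminescence following 16 hr compound exposure in the presence of R5020.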

[4] = qHTS assay to identify small molecule agonists of the progesterone receptor (PR) signaling pathway - cell viability counter screen (AID 1346799; calls by dose curve; note: nearly all actives have a fitted effect of over 45% in size)
Summary of the method: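 Cells (PR-UAS-bla HEK293T) are plated at 3,000/well in 2% charcoal-stripped FBS medium, rested 6 hr, dosed and incubated 16 hr at 37C. CellTiter-Glo is then added and luminescence measured after 30 min at room temperature.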

[5] = qHTS assay to identify small molecule antagonists of the TGF-beta/Smad signaling pathway - cell viability counter screen (AID 1346824); note: nearly all actives have a fitted effect of over 50% in size
Summary of the method: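 SBE-bla HEK 293T cells were plated overnight at 37 C, then given compounds in DMSO plus TGF-beta1 (added as 0.25 ng/mL solution) for 5 hr. After the bla read, CellTiter-Glo was added to the same wells and luminescence read after 30 min at room temperature.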

[6] = qHTS assay to identify small molecule agonists of the TGF-beta/Smad signaling pathway - cell viability counter screen (AID 1346829); note: nearly all actives have a fitted effect of over 45% in size; note: potency is the fitted concentration of half-maximal effect
Summary of the method: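 Luminescence from CellTiter-Glo, read after a 30 min room-temperature incubation, gives cell viability of SBE-bla HEK 293T cells treated 5 hr with compounds at 37 C.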

[7] = qHTS assay to identify small molecule agonists of the TGF-beta/Smad signaling pathway (AID 1346859; active = well fitted activation curve with a large enough effect in the signal ratio in the repeat runs, not every such curve was filed as active; the % refers to the signal ratio; note: series mostly up to about 77 µM)
Summary of the method: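 Reporter line: HEK 293T with stably integrated SBE-controlled beta-lactamase. Compound exposure lasts 5 hr at 37 C and 5% CO2; substrate loading follows for 2 hr at room temperature, with emission read at 460 and 530 nm.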

[8] = Human pregnane X receptor (PXR) small molecule agonists, qHTS cell viability counter screen (AID 1346977); note: nearly all actives have a fitted effect of over 50% in size
Summary of the method: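 Cytotoxicity counter screen run in the same wells as the PXR luciferase assay, using PXR-Luc HepG2 cells in charcoal-stripped serum medium. Viability: CellTiter-Fluor fluorescence after 24hr compound treatment.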

[9] = Caspase-3/7 induction in HepG2 cells by small molecules, qHTS assay (AID 1346978); note: nearly all actives have a fitted effect of over 15% in size
Summary of the method: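 Wild-type HepG2 cells (2,000/well) were settled 5 h at 37 C, 5% CO2, then exposed to compounds in DMSO for 17 h. Caspase-3/7 activity was read by luminescence 30 min after adding Caspase-Glo 3/7 reagent at room temperature.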

[10] = Caspase-3/7 induction in CHO-K1 cells by small molecules, qHTS cell viability counter screen (AID 1346979); note: nearly all actives have a fitted effect of over 35% in size; note: potency is the fitted concentration of half-maximal effect
Summary of the method: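 Cytotoxicity counter screen run in parallel with the caspase-3/7 assay: CHO-K1 cells, 16hr compound treatment at 37C, then CellTiter-Fluor for 1hr before fluorescence reading.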

[11] = Caspase-3/7 induction in CHO-K1 cells by small molecules, qHTS assay (AID 1346980); note: nearly all actives have a fitted effect of over 15% in size
Summary of the method: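 Wild-type cells were seeded at 1,500 per well and settled 5 hr at 37 C, 5% CO2, then exposed to DMSO-dissolved compounds for 17 hr. Caspase-Glo 3/7 reagent was added, and luminescence was read after 30min at room temperature.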

[12] = Caspase-3/7 induction in HepG2 cells by small molecules, qHTS cell viability counter screen (AID 1346981); note: series mostly up to about 92 µM; nearly all actives have a fitted effect of over 30% in size
Summary of the method: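 Multiplexed with the caspase-3/7 assay: HepG2 cells, 16 hr compound treatment, CellTiter-Fluor viability detection by fluorescence.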

[13] = molecular target: Nuclear receptor subfamily 1 group I member 2 (Homo sapiens) (UniProt O75469); assay: Human pregnane X receptor (PXR) small molecule agonists, qHTS assay (AID 1346982); note: nearly all actives have a fitted effect of over 35% in size; note: potency is the fitted concentration of half-maximal effect
Summary of the method: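 We seeded PXR-Luc HepG2 cells in assay medium containing 5% charcoal-stripped FBS, added compounds 5 hr later, incubated 24 hr, and read luminescence with ONE-Glo reagent.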

[14] = molecular target: Acetylcholinesterase (Homo sapiens) (UniProt P22303); assay: Acetylcholinesterase (AChE) small molecule antagonists: colormetric cell-based qHTS assay (AID 1347395; calls by dose curve; note: nearly all actives have a fitted effect of over 30% in size)
Summary of the method: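 Cells (SH-SY5Y, 2,000 per well) are seeded and left overnight at 37 C. Compound is added for 30 min, then DTNB and acetylthiocholine for a further 90 min at 37 C before absorbance-based thiocholine detection.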

[15] = molecular target: Acetylcholinesterase (Homo sapiens) (UniProt P22303); assay: Acetylcholinesterase (AChE) small molecule antagonists: enzyme-based qHTS assay (AID 1347397; calls by dose curve; note: nearly all actives have a fitted effect of over 55% in size); conditions: Potency: AChE enzyme activity inhibition
Summary of the method: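 Recombinant human AChE, dispensed at 50 mU/mL, was preincubated with Tox21 10K compounds or DMSO vehicle for 30 min at room temperature. DTNB plus acetylthiocholine was then added, and thiocholine was measured colorimetrically after a further 10 min.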

[16] = molecular target: Thyrotropin-releasing hormone receptor (Homo sapiens) (UniProt P34981); assay: qHTS assay to identify small molecule antagonists of the thyrotropin-releasing hormone receptor (TRHR) signaling pathway (AID 1346877; active = well fitted inhibition curve with a large enough effect in the repeat runs, not every such curve was filed as active; note: series mostly up to about 51 µM)
Summary of the method: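 Screening used HEK293 cells engineered with TRHR, with a brief 5 min room-temperature compound exposure preceding addition of TRH to 1 nM. The read-out was kinetic calcium-dye fluorescence, concentration-response from 15 doses in triplicate.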

[17] = molecular target: Thyrotropin-releasing hormone receptor (Homo sapiens) (UniProt P34981); assay: qHTS assay to identify small molecule agonists of the thyrotropin-releasing hormone receptor (TRHR) signaling pathway (AID 1346891; calls by dose curve;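 note: HEK293 cells expressing TRHR with calcium dye readout; series mostly up to about 58 µM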)
Summary of the method: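 Cells: TRHR-Hek293, seeded and incubated 18 h. Dye loading: 2 h at 37 °C. Compound added from DMSO stock by pin tool. Read-out: kinetic calcium fluorescence over 3 min.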

[18] = molecular target: Nuclear receptor subfamily 1 group I member 2 (Rattus norvegicus) (UniProt Q9R1A7); assay: Rat pregnane X receptor (rPXR) activation by small molecules, qHTS assay (AID 1346983); conditions: rPXR luciferase reporter cells, One-Glo luminescence, 24 h; max activation: stronger effect = higher value; note: nearly all actives have a fitted effect of over 20% in size
Summary of the method: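 Cell-based rPXR luciferase reporter assay, 2,000 cells per well, rested 5hr at 37 C before compound addition in DMSO, then 24 hr at 37 C. One-Glo reagent was added and luminescence read after 30 min at room temperature.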

[19] = molecular target: Nuclear receptor subfamily 1 group I member 2 (Homo sapiens) (UniProt O75469); assay: CYP3A4 induction through human pregnane X receptor (PXR) by small molecules, qHTS assay (AID 1346984); note: nearly all actives have a fitted effect of over 40% in size
Summary of the method: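 qHTS, concentration-response format: HepG2 DPX-2 line, PXR/CYP3A4-luc. Exposure 24 h, 37C. Substrate Luciferin-IPA 3uM final, 3 h. Detection One-Glo, 30 min RT.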

[20] = molecular target: Nuclear receptor subfamily 1 group I member 2 (Homo sapiens) (UniProt O75469); assay: Human pregnane X receptor (PXR) activation by small molecules, qHTS assay (AID 1346985); note: nearly all actives have a fitted effect of over 40% in size
Summary of the method: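 DPX-2 cells (HepG2 co-transfected with a PXR response element and a CYP3A4-promoter luciferase construct) were seeded at 2,000 per well, rested 5 hr at 37C, then exposed to DMSO-dissolved compounds for 24 hr. Activation was read as luciferase luminescence.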

Nuclear receptor subfamily 1 group I member 2 (Homo sapiens), sequence (O75469 whole entry, looked up): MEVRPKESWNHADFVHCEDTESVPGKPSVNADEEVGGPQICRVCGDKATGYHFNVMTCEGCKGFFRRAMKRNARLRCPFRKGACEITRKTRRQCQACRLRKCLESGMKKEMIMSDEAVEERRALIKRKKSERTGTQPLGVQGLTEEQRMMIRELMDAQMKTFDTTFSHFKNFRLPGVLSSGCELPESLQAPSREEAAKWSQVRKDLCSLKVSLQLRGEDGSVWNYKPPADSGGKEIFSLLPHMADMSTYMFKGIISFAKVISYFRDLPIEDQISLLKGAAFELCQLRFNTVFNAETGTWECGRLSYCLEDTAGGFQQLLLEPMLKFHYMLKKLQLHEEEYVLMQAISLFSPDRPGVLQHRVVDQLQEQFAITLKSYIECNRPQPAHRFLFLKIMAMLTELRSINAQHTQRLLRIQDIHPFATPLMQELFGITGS
Acetylcholinesterase (Homo sapiens), sequence (P22303 whole entry, looked up): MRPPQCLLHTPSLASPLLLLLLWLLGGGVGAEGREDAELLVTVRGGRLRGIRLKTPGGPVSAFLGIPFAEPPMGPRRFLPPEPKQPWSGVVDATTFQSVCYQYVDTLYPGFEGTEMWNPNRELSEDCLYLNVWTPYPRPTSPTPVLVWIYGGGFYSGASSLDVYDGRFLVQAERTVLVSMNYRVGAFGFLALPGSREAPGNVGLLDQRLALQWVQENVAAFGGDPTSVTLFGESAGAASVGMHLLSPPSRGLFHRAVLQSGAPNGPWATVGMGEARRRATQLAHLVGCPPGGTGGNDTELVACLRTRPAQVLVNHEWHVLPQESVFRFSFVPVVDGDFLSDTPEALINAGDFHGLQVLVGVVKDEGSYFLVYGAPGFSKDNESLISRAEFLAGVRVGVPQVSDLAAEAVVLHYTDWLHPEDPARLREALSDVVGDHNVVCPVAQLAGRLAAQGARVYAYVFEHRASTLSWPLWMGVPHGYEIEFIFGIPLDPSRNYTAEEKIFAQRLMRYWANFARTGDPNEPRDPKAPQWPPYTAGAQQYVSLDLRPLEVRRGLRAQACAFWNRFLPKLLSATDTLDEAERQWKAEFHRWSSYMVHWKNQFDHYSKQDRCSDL
Progesterone receptor (Homo sapiens), sequence (P06401 whole entry, looked up): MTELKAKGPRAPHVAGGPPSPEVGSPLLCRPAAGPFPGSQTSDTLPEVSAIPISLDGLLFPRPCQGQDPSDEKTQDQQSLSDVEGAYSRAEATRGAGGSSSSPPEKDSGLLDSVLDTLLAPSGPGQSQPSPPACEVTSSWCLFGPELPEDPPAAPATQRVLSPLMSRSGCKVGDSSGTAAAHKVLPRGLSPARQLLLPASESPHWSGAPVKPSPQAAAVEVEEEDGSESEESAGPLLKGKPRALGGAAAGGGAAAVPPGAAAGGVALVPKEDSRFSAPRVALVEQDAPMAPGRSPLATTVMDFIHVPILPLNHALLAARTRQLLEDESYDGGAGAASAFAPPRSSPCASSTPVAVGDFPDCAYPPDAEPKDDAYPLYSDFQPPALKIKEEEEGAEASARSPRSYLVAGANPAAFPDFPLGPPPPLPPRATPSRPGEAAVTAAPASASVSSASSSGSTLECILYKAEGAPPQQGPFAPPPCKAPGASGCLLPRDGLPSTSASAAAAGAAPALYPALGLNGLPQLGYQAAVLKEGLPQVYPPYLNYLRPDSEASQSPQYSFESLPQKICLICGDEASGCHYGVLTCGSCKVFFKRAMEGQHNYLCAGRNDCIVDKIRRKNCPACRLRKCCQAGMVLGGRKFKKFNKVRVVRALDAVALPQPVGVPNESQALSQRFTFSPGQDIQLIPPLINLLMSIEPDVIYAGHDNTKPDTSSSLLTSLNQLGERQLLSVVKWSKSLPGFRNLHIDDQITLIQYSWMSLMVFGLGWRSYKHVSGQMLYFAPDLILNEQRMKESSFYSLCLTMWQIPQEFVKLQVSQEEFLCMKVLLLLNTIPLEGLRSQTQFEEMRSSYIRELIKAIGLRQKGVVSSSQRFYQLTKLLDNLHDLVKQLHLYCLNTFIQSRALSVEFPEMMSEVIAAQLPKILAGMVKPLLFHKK
Thyrotropin-releasing hormone receptor (Homo sapiens), sequence (P34981 whole entry, looked up): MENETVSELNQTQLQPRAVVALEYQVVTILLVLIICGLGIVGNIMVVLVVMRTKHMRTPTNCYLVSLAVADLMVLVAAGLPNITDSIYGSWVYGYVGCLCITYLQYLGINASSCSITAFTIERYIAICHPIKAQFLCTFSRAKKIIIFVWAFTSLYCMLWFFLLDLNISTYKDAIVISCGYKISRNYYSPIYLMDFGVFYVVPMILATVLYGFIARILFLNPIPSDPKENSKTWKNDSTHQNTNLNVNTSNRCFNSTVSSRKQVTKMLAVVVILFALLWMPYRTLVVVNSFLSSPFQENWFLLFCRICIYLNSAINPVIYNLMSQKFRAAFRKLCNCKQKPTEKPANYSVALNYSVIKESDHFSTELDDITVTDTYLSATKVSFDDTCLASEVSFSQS
Nuclear receptor subfamily 1 group I member 2 (Rattus norvegicus), sequence (Q9R1A7 whole entry, looked up): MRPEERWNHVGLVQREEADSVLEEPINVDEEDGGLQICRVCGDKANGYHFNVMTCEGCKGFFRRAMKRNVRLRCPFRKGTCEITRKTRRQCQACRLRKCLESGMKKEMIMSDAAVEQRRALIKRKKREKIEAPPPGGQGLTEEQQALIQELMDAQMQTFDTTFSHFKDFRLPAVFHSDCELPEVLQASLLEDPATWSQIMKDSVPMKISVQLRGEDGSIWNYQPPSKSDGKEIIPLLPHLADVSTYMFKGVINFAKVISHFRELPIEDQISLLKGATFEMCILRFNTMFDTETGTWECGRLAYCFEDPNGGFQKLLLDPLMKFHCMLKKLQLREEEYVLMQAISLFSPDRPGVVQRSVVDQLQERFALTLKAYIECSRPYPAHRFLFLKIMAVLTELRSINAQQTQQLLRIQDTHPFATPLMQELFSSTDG

| SMILES | Potency [1] | Potency [2] | Potency [3] | Potency [4] | Potency [5] | Potency [6] | outcome [7] | Potency [8] | Potency [9] | Potency [10] | Potency [11] | Potency [12] | Potency [13] | Potency [14] | Potency [15] | Potency [16] | Potency [17] | max activation [18] | Potency [19] | Potency [20] |
| --- | --- | --- | --- | --- | --- | --- | --- | --- | --- | --- | --- | --- | --- | --- | --- | --- | --- | --- | --- | --- |
| OCC(Br)CBr (centres undefined) | inactive | inactive | inactive | inactive | inactive | inactive | inactive | inactive | inactive | inactive | inactive | inactive | inactive | inactive | inactive | – | – | – | – | – |
| ClC1=C(Cl)[C@]2(Cl)[C@H]3[C@H]([C@@H]4C=C[C@H]3C4)[C@@]1(Cl)C2(Cl)Cl | inactive | 21.7 µM (active) | inactive | inactive | inactive | inactive and 49 µM (active) | inactive | inactive | inactive | – | – | inactive | 34.3 µM (active) and inactive | – | inactive | inactive | inactive | – | – | – |
| Nc1nc(N)nc(Cl)n1 | inactive | inactive | inactive | inactive | inactive | inactive | inactive | inactive | inactive | inactive | inactive | inactive | inactive | – | inactive | inactive | inactive | – | – | – |
| CC(Cc1ccc(O)cc1)NCC(O)c1cc(O)cc(O)c1 (centres undefined) | inactive | inactive | inactive | inactive | inactive | inactive | inactive | inactive | inactive | inactive | inactive | inactive | inactive | – | – | inactive | inactive | -1.7% (inactive) | inactive | inactive |
| Cc1ccc(C)c2ccccc12 | inactive | inactive | inactive | inactive | inactive | inactive | inactive | inactive | inactive | inactive | inactive | inactive | inactive | inactive | inactive | inactive | inactive | – | – | – |
| O=[N+]([O-])c1ccccc1-c1ccccc1 | inactive | inactive | inactive | inactive | inactive | inactive | inactive | inactive | inactive | inactive | inactive | inactive | inactive | inactive | inactive | inactive | inactive | – | – | – |
| Oc1ccc(Cl)c(Cl)c1 | inactive | 26.9 µM (active) | inactive | inactive | inactive | inactive | inactive | inactive | inactive | 67.5 µM (active) | inactive | inactive | 60.2 µM (active) | inactive | inactive | inactive | inactive | – | – | – |
